NCOA2 inhibitor: human SRC2 (NCOA2) inhibition; Q15596; HEK293 GAL4-SRC2 luciferase reporter, luminescence; inhibition, % at 9 µM; actives 0.17% (n = 370,000);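 active = inhibition above the mean inhibition of all tested compounds plus 3 SD, set per campaign, cut at about 52% in these data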
SRC3 inh: inhibits human SRC3 coactivator | Q9Y6Q9 | HEK293 GAL4-SRC3 luciferase reporter, luminescence | inhibition, % at 3.6 µM | actives 0.17% (n = 360,000) | AID 588352;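 active = inhibition above a per-campaign cutoff, the mean of all compounds plus 3 SD, cut at about 60% in these data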;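 note: higher means less SRC3-driven luciferase light from the GAL4 reporter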
NR2F2 inh: inhibitors of human COUP-TFII (NR2F2); AID 686940; inhibition, % at 8.6 µM; actives 0.7% (n = 370,000); HEK293T NGFI-A luciferase reporter, luminescence;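 active = inhibition above a per-plate cutoff, mean inhibition of test wells between control levels plus 3 SD, cut at about 38% in these data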;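 note: cells cotransfected with COUP-TFII expression vector driving the NGFI-A reporter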
SRC1 inh: inhibits human SRC1 coactivator | HEK293 GAL4-SRC1 luciferase reporter, luminescence | inhibition, % at 3.6 µM | actives 0.12% (n = 360,000) | AID 588354;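 active = inhibition above the campaign mean plus 3 SD, with each screening campaign given its own cutoff, cut at about 60% in these data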
LRH-1 inv ag: NR5A2 inverse agonism in reporter assay. O00482. HEK293T StAR-luciferase reporter, LRH-1 transfected, 24 h. inhibition, % at 3.6 µM. actives 0.13% (n = 360,000);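 active = inhibition above the mean inhibition of all tested compounds plus 3 SD, cut at about 73% in these data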
Target sequence (O00482 whole entry, looked up): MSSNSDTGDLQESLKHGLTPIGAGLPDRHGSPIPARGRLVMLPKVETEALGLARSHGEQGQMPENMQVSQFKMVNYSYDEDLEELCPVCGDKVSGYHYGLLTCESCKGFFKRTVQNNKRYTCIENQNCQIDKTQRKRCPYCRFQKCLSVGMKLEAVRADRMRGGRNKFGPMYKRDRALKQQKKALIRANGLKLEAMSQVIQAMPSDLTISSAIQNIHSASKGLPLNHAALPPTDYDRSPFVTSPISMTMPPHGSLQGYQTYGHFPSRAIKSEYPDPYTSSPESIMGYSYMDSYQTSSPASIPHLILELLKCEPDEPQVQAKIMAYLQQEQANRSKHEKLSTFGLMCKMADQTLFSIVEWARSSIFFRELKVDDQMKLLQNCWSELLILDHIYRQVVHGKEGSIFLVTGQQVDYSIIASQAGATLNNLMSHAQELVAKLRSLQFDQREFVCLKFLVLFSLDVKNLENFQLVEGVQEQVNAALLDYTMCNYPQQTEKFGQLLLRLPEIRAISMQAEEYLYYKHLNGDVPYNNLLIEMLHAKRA
GalR3 antag: human GalR3 antagonism; inhibition, % at 3 µM; AID 651719; actives 0.44% (n = 360,000); O60755; HEK293 GalR3-CNG cAMP membrane potential fluorescence; galR3 body fused to GalR1 C-terminus;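 active = inhibition above the screen-wide average plus 3 SD, cut at about 13% in these data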;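 note: forskolin and galanin both at EC90 stimulate the cells; cAMP rise reported by CNG channel membrane potential dye signal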
GalR3 conf: confirmation of human galanin receptor 3 antagonists; inhibition, % at 3 µM; shares compounds with GalR3 antag; actives 59% (n = 1,600); AID 652245; HEK293 GalR3 CNG cAMP biosensor, membrane potential fluorescence; galR3 fused to GalR1 carboxy tail; challenged with forskolin and galanin at EC90;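 active = inhibition above the primary screen's cutoff, the mean inhibition of all screened compounds plus 3 SD, cut at about 13% in these data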
CNG parental: acts as nonspecific agonist in parental HEK-CNG cells; AID 652268; actives 10% (n = 1,600); HEK293-CNG parental cells, cAMP membrane potential fluorescence; normalised: DMSO wells 0%, forskolin wells 100%; activation, % at 3 µM; shares compounds with GalR3 antag; in the data active = activation above about 1.3%
A number is an active result; - = inactive; . = no result shown. A selection: hits, their analogues and other compounds. The true share with any hit is near 1.1%.

SMILES	NCOA2 inhibitor	SRC3 inh	NR2F2 inh	SRC1 inh	LRH-1 inv ag	GalR3 antag	GalR3 conf	CNG parental
C#CCOCCOCCOCCNc1nc(N2CCN(C(=O)Cn3cc(CCCN=C(N)N)nn3)CC2)nc(N2CCN(C(=O)[C@H](Cc3ccc(O)cc3)n3cc(CCO)nn3)CC2)n1	.	.	-	.	.	.	.	.
COc1ccc(C(=S)N2CCCCCC2)cc1	-	-	-	-	-	12.7	-	-
CCc1c(C(=O)Nc2ccc(OC)c(Cl)c2)[nH]c(C)c1C(C)=O	-	-	-	-	-	28	13	-
O=C1C(NC(=O)N2c3ccccc3C=Cc3ccccc32)CCCCN1Cc1cccc(C(F)(F)F)c1 (stereo not drawn)	-	.	-	.	.	.	.	.
Cc1ccccc1NC(=O)CSc1nc(N)c2c3c(sc2n1)CSC(C)(C)C3	-	-	-	-	-	21	39	-
COC(=O)c1sc(N2C(=O)C(O)=C(C(=O)c3ccc(C)o3)C2c2ccc(OC)c(OC)c2)nc1C (stereo not drawn)	-	-	-	-	-	35.6	-	-
Cc1cc(NC(=O)CSc2nnc(-c3ccco3)o2)no1	-	-	-	-	-	.	-	-
COc1cc(/C=N/n2cnnc2)ccc1OCc1ccc(C)cc1	-	-	-	-	-	58.8	43.5	-
COc1cc(O)c([C@@H](CC(=O)N2CC(C)CC(C)C2)c2ccc3c(c2)OCO3)c(OC)c1 (stereo partly drawn)	.	.	-	.	.	.	.	.
CC(=O)c1c(C)[nH]c(C(=O)OCC(=O)Nc2ccc(C)cc2[N+](=O)[O-])c1C	-	-	-	-	-	13	107	-
C=CCn1c(SCc2c(Cl)cccc2Cl)nnc1-c1cccc(C)c1	-	.	-	.	.	.	.	.
CCCC(=O)OC12CCCN(C1)/C(=C/c1cccc(N(C)C)c1)C2 (stereo not drawn)	-	.	-	.	.	.	.	.
O=C(OC12CCCN(C1)/C(=C/c1ccc(Cl)cc1)C2)c1ccc(Cl)cc1 (stereo not drawn)	-	.	-	.	.	.	.	.
COc1c(C(C)(C)C)cc(S(=O)(=O)N2c3ccccc3C[C@H]2C)cc1C(C)(C)C	.	.	-	.	.	.	.	.
CC(C)=CCOc1ccc([C@@H]2COc3c(ccc4c3C=CC(C)(C)O4)C2)c(O)c1	-	-	-	-	-	19	18	22
O=[N+]([O-])c1nn(-c2ccc3c(c2)OCCO3)n(O)c1=Nc1ccc(Cl)cc1	-	-	-	-	-	-	.	.
COc1cc(OC)cc(C(=O)NCC(=O)NCCN2C(=O)S/C(=C\c3ccc4c(c3)OCO4)C2=O)c1	-	-	-	-	-	13	-	-
O=C(O)CCCn1cc(NC(=O)c2c(F)cccc2F)cn1	-	-	-	-	-	15	-	-
CC(=O)c1ccc(NC(=O)CSc2nnc(-c3ccco3)c(-c3ccco3)n2)cc1	-	-	-	-	-	-	.	.
CC(C)N1Cc2nnn(Cc3ccccc3)c2-c2cc(N3CCCC3)ccc2S1(=O)=O	-	.	-	.	.	.	.	.
N#C/C(=C/c1cn(-c2ccccc2)nc1-c1cccc(S(=O)(=O)N2CCCC2)c1)C(=O)NCc1ccco1	-	-	-	-	-	14	23	-
O=C(C1CCCN1S(=O)(=O)c1cccs1)N1CCc2ccccc2C1 (stereo not drawn)	-	.	-	.	.	.	.	.
COc1ccc(COC(=O)C2=C(C)NC(=O)NC2c2cc(Br)c(O)c(OC)c2)cc1 (stereo not drawn)	-	-	-	-	-	29	35	-
Cc1ccc(NC(=O)COC(=O)CCc2c[nH]c3ccccc23)cc1	-	-	-	-	-	-	.	.
CCCCNS(=O)(=O)/C=C/c1cc(C)ccc1CNC(=O)OC(C)(C)C	-	.	-	.	.	.	.	.
O=C(CN1C(=O)CCC1=O)Nc1cccc2c1C(=O)NC2=O	-	-	-	-	-	21	15	-
COC(=O)Oc1ccc(/C=N/NC(=O)CN(c2ccccc2Br)S(C)(=O)=O)cc1OC	-	-	-	-	-	-	.	.
CCOC(=O)CNC(=O)CNC(=O)c1ccc(OC(C)C)cc1	-	-	-	-	-	-	.	.

Compound activity as filed in PubChem BioAssay.
